The list is not random: actives were taken first. Their share in the collection is about 2.4%.
D2 PAM-1: HTS Assay for Positive Allosteric Modulators of the Human D2 Dopamine Receptor: Primary Screen for Potentiators | D(2) dopamine receptor (Homo sapiens), P14416 | 0.34% of 340,000 active | HEK293 T-REx D2, calcium flux, EC20 dopamine potentiation | potentiation, % at 10 µM;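 active = potentiation over 3 SD above the plate norm, cut at about 30% in these data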
Target sequence (P14416 whole entry, looked up): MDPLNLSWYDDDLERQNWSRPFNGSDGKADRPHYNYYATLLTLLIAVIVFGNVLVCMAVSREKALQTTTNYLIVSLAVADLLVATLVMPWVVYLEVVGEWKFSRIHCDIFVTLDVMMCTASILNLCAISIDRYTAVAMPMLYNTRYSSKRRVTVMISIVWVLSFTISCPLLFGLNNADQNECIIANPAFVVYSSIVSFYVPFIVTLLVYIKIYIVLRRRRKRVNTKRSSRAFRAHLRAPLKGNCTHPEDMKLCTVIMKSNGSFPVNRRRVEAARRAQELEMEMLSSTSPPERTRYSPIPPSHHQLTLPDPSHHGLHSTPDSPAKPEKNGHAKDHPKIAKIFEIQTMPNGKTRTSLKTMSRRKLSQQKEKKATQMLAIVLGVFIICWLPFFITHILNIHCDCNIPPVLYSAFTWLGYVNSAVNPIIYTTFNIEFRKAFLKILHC
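Potentiation of an EC20 dopamine calcium response is measured in a force-coupled, tetracycline-inducible Hek293 Trex D2 line. Compound-only kinetic reads over 180 s flag agonists before dopamine addition.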
D2 antag: HTS Assay for Allosteric Antagonists of the Human D2 Dopamine Receptor: Primary Screen for Antagonists | D(2) dopamine receptor (Homo sapiens), P14416 | HEK293 TREx D2 cells, calcium flux, dopamine EC80 | inhibition, % at 10 µM | 2% of 340,000 active; in the data active = inhibition above about 30%; inactive = below that, where a call was filed
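Tetracycline-induced HEK293 TREx cells expressing D2 receptor forced-coupled to calcium signalling, loaded with no-wash calcium dye. Compounds added and calcium flux read 180 s, then dopamine added at EC80 and read a further 180 s.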
D2 PAM-2: Beta-Arrestin HTS for Positive Allosteric Modulators of the Human D2 Dopamine Receptor: Potentiators; D(2) dopamine receptor (Homo sapiens), P14416; DiscoveRx D2 beta-arrestin cells, luminescence, 90 min; 100% = 57 uM dopamine signal; potentiation, % (no concentration beside the values); 0.23% of 360,000 active; AID 624464, 2012; in the data active = potentiation above about 50%; inconclusive = mostly about 30% to 49%
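PathHunter D2 cells, attached overnight at 37 deg C, received compound in DMSO plus dopamine at EC20 (50 nM final) for 90 min at 37 deg C. Beta-arrestin recruitment was read as luminescence after 1 h with detection reagent at ambient temperature.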
D2 ag-1: Beta-Arrestin HTS for Positive Allosteric Modulators of the Human D2 Dopamine Receptor: Agonists | DiscoveRx PathHunter D2 beta-arrestin, luminescence, 90 min; 100% = 57 uM dopamine signal | 0.084% of 360,000 active | D(2) dopamine receptor (Homo sapiens), P14416 | AID 624465, 2012 | activation, % (no concentration beside the values); in the data active = activation above about 40%; inconclusive = between about 15% and that limit
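DiscoveRx PathHunter D2 beta-arrestin cells (2,100/well) attached overnight, then compound-stimulated 90 min at 37 C in HBSS/10 mM HEPES/0.1% Tween-20 buffer; beta-galactosidase complementation read by luminescence after 1 h at ambient temperature. Dopamine 57 uM final (EC100) as control.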
D2 ag-2: HTS Assay for Allosteric Agonists of the Human D2 Dopamine Receptor: Primary Screen for Agonists. HEK293 T-REx D2 cells, calcium flux agonist mode. activation, % at 2 µM. 0.53% of 340,000 active;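 active = activation over 3 SD above normal in the single-dose calcium agonist read, cut at about 30% in these data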
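Tetracycline-induced HEK293 T-REx cells with force-coupled D2 receptor, plated overnight at 30 C, loaded with no-wash calcium dye. After a 10 s baseline, compound was pin-added and calcium flux read kinetically for 180 s; calcium rises flagged agonists.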
A number is an active result; . = inactive; ? = inconclusive; / = no result given.

SMILES	D2 PAM-1	D2 antag	D2 PAM-2	D2 ag-1	D2 ag-2
CCN(CC)c1ccc(C(=O)N2CCC(c3c[nH]c4ccccc34)(c3c[nH]c4ccccc34)CC2)cc1	.	/	/	/	.
CCOc1ccc(OCC(=O)Nc2nnc3n2CCS3)cc1	/	/	/	/	.
Nc1c(C(=O)c2ccccc2)sc2nsc(SCCN3CCOCC3)c12	.	.	.	.	32
Cc1c(C(=O)N2CCCC2)oc2c1-c1nn(CC(=O)NCCCOC(C)C)cc1CC2	.	35	.	?	.
Cc1cccc(-c2nc(C)c(CCNC(=O)C(=O)Nc3ccccc3C#N)s2)c1	.	/	/	/	.
COCCN(C(=O)COc1ccccc1)c1nnc(-c2cccnc2)s1	.	.	.	.	.
CC(=O)c1sc(NC(=O)c2cc(=O)c3ccccc3o2)nc1C	.	.	68	.	.
COc1ccc(F)c(CN2CCN(CCc3ccccc3)C(CCO)C2)c1 (stereo not given)	.	.	.	.	.
Cc1ccc(NC(=O)Cc2ncc(C(F)(F)F)cc2Cl)cc1Cl	.	44	.	.	.
COC(=O)c1ccccc1NC(=O)CSc1nnc(-c2cccnc2)o1	/	.	.	.	.
COc1ccc(NC(=O)CC2C(=O)N(c3cccc(OC)c3)C(=O)N2Cc2ccc3c(c2)OCO3)cc1 (stereo not given)	.	/	/	/	.
COc1ccc(NC(=O)CC2C(=O)N(c3ccccc3)C(=O)N2Cc2cccnc2)cc1 (stereo not given)	.	/	/	/	.
COCCn1c(C)cc(/C=C2/SC(=O)N(CC(=O)N3CCCC3)C2=O)c1C	.	34	.	.	.
O=C(CCN1C(=O)c2ccccc2S1(=O)=O)N1CCN(c2ccc(F)cc2)CC1	.	33	.	.	.
CCOc1ccccc1CNC(=O)c1cnc2sc(N3CCOCC3)nn2c1=O	.	/	/	/	.
O=C(COC(=O)[C@H](Cc1ccccc1)NC(=O)c1cccs1)Nc1ccccc1C(F)(F)F	.	.	.	.	.
CSCCC(NC(=O)c1ccco1)C(=O)N1CCN(C(c2ccccc2)c2ccccc2)CC1 (stereo not given)	.	34	.	.	.
COc1ccc(CCC(=O)Nc2cccc(Cl)c2)cc1	.	.	.	.	.
Cc1[nH]n2c(=O)cc(Cc3ccccc3)nc2c1C#N	.	41.6	.	.	.
COc1cccc(/C=C2\N=C(C3CCCCC3)OC2=O)c1OC	45	.	.	.	.
Cc1cc(F)c(F)c(C(=O)N2CCC(C)CC2)c1Cl	.	32	.	.	.
COc1ccc(S(=O)(=O)N2CCN(C3CCN(Cc4ccccc4)CC3)CC2)cc1	.	.	.	.	.
COc1ccccc1Cn1c(-c2ccccc2OC)nc2ccccc21	.	.	.	.	.
COc1ccccc1-n1c(SCC(=O)N2CCOCC2)nc2cccnc21	.	59.7	.	.	.
CCCC(=O)OCc1cnc(C)c2oc(=O)c(C(=O)Nc3cccc(C(F)(F)F)c3)cc12	.	/	/	/	.
Cc1ccc(C)c(C(=O)N(Cc2nc(-c3ccc(Cl)cc3)no2)C(C)C)c1	.	40	.	.	.
C=CCN=C1S/C(=C\c2ccc(Cl)cc2)C(=O)N1CC=C	.	79.6	.	.	.
O=C(CCC(=O)Nc1ccccc1)N/N=C/C=C/c1ccccc1	.	30.3	.	.	.
COc1cccc(CNC(=O)c2sc3nc[nH]c(=O)c3c2C)c1	.	/	/	/	.
COc1cccc(OC)c1OCCNCC1COc2ccccc2O1 (stereo not given)	/	/	.	.	/

From PubChem BioAssay
